Compound activity deposited in PubChem BioAssay by National Center for Advancing Translational Sciences (NCATS).
Pf growth 96h: P. falciparum growth inhibition at 96 hours. AID 504834. P. falciparum luciferase reporter growth, 96 h. Potency, µM (highest dose often 28.7 µM), actives largely listed as inhibitors. hit rate 6.9% among 320,000; active means well fitted inhibition curve with a large enough effect; inconclusive means small, poorly fitted or top-dose-only effect, or another doubt; inactive means no such curve, though single readings can be large or run the other way
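Infected RBCs, 2% Hct / 0.05% parasitemia final; luciferase-reporter P. falciparum; cpd 96 h, 37 C, 5% CO2; luciferase detection reagent; luminescence.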
NS1 function inh: inhibitors of influenza NS1 protein function; Potency, µM (top dose mostly 46.1 µM); hit rate 0.4% among 270,000; further: actives are rising curves; nearly all actives have a fitted effect of over 50% in size
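Compounds were scored for reversing the slow growth caused by influenza A NS1 in S. cerevisiae, measured by optical density at 600 nm. Assay medium contained 2% galactose at pH 6.0; NS1-free yeast of the same strain were the positive control.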
SARS PLpro yeast: inhibitors of SARS-CoV papain-like protease in yeast; Potency, µM (doses to about 32.9 µM), hits mostly activators; S. cerevisiae expressing SARS-CoV PLpro, growth rescue; hit rate 0.19% among 330,000; AID 485353; further: nearly all actives have a fitted effect of over 55% in size
Pf growth 48h: P. falciparum growth inhibition at 48 hours (one generation). P. falciparum luciferase growth in erythrocytes, 48 h. Potency, µM (titrated, usually from 28.7 µM), hits mostly inhibitors. hit rate 5.9% among 310,000. AID 504832; active means well fitted inhibition curve with a large enough effect; inconclusive means small, poorly fitted or top-dose-only effect, or another doubt; inactive means no such curve, though single readings can be large or run the other way
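A one-generation exposure of luciferase-tagged malaria parasites in RPMI 1640/Albumax erythrocyte culture, 37 C and 5% CO2. Inhibition is inferred from decreased luminescence after adding detection reagent.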
A number is an active result; - = inactive; ? = inconclusive; . = no result given. In the library only some 10% were active in any assay of this set; here they are far more common. Unless noted, the call rests on the fitted dose curve.

SMILES	Pf growth 96h	NS1 function inh	SARS PLpro yeast	Pf growth 48h
CNc1nc(Cl)c(SC)c(NCc2ccc(F)cc2)n1	-	-	-	?
O=C(NC(c1ccc(Cl)cc1)c1c(O)ccc2ccccc12)c1ccccc1 (stereo not drawn)	-	?	-	12µM
Cc1cc(C(C)(C)C)cc(C)c1CCNC(=O)c1ccc[n+]([O-])c1	?	-	-	-
CCN(CC)CC#CCC(C)(c1ccccc1)c1ccccc1	6.6µM	-	-	12µM
CCOc1ccc(NC(=O)CN(C)C(=O)C(C)N2C(=O)c3ccccc3C2=O)cc1OCC (stereo not drawn)	-	.	-	-
O=C(CCNC(=O)c1ccccc1)Nc1ccc(S(=O)(=O)Nc2ncccn2)cc1	.	.	-	.
O=C(Nn1cnnc1)C1Cc2ccccc2CN1S(=O)(=O)c1ccc(F)cc1 (stereo not drawn)	8.3µM	-	-	-
Cc1ccc(NC2=C/C(=N/S(=O)(=O)c3cccs3)c3ccccc3C2=O)cc1	-	?	-	?
Cc1cc(C)c(OCC(=O)Nc2ccccc2N2CCOCC2)c(C)c1	-	-	-	12µM
NC(N)=Nc1ccc(-c2ccc(N=C(N)N)cc2)cc1	.	-	.	.
CCOc1ccc(S(=O)(=O)N2CCOCC2)cc1NC(=O)CSCc1c(C)noc1C	-	.	-	?
Cc1ccc(C)c(S(=O)(=O)N2CCCOC2CNC(=O)C(=O)NCCc2ccco2)c1 (stereo not drawn)	13.1µM	-	-	-
CCC(C(=O)Nc1cccc(C(F)(F)F)c1)c1ccccc1 (stereo not drawn)	?	-	-	?
Cc1cccc(C(=O)NNC(=O)C(=O)NC(C)(C)C)c1	?	-	-	-
CCOc1ccc(Nc2nc(N)c3ccccc3n2)cc1	?	-	-	?
Cc1ccc(-c2ocnc2C(=O)Nc2ccccc2NC(=O)c2ccccn2)cc1	-	-	-	2.1µM
Cc1c(CCO)sc[n+]1CC(=O)OCCC12CC3CC(CC(C3)C1)C2	1µM	-	-	5.2µM
Cc1ccccc1C(=O)N1N=C(c2ccc(NS(C)(=O)=O)cc2)CC1c1cccs1 (stereo not drawn)	1.7µM	-	-	?
C/C(CC(=O)Nc1ccccc1Br)=N\NC(=O)C(=O)N1CCCC1	10µM	-	-	-
O=C(CCN1C(=O)/C(=C/c2ccccc2Cl)SC1=S)NCCCN1CCOCC1	13µM	-	-	?
O=C(CSc1nc2cc([N+](=O)[O-])ccc2n1-c1ccccc1)NCc1ccc2c(c1)OCO2	10.4µM	3.98µM	-	-
Cn1c(=O)c2ncn(CC(=O)Nc3cc(C(F)(F)F)ccc3N3CCOCC3)c2n(C)c1=O	?	?	-	?
Cc1c(OC(C)C(=O)NCCN2CCOCC2)ccc2c3c(c(=O)oc12)CCCC3 (stereo not drawn)	?	-	-	-
COc1cc(C#Cc2c(-c3ccccc3)n(C)c3ccccc23)cc(OC)c1	12µM	-	-	?
COc1ccccc1NC(=O)NC1CCCCCCC1	12µM	-	-	-
SMILES	Pf growth 96h	NS1 function inh	SARS PLpro yeast	Pf growth 48h
COc1ccc(NC(=S)NC(NC(=O)c2cccc3ccccc23)C(Cl)(Cl)Cl)c([N+](=O)[O-])c1 (stereo not drawn)	1.5µM	-	-	.
CCCCC1C(=O)N(c2ccccc2)N(c2ccccc2)C1=O	3.29µM	?	-	?
CC(=O)c1cccc(NS(=O)(=O)c2ccc(NC(=O)N3CCCCC3)cc2)c1	10µM	-	-	-
CCOC(=O)c1c(C)[nH]c(C)c1C(=O)COC(=O)c1ccc(S(=O)(=O)N(CC)CC)cc1	?	-	-	?
COc1ccc(S(=O)(=O)N2CCC(C(=O)NCC3CC3)CC2)cc1	-	-	-	10.4µM
CC/C(=N\Nc1ccnc2cc(Cl)ccc12)c1ccc(O)cc1	1.3µM	-	-	1.7µM
Cc1c(C(=O)N2CC3(CC(c4cccc(NC(=O)CC(c5ccccc5)c5ccccc5)c4)=NO3)C[C@@H]2C(N)=O)cc([N+](=O)[O-])cc1[N+](=O)[O-] (stereo partly drawn)	?	-	-	12µM
COc1ccc(C(=O)CCC(=O)NC2=NCCS2)cc1	-	-	-	-
CC(=O)Nc1ccc(N(CC(O)Cn2c3ccccc3c3ccccc32)S(=O)(=O)c2ccc(C)cc2)cc1 (stereo not drawn)	-	?	-	9.3µM
Cc1nnc(NC(=O)C2CCCN2C(=O)Nc2ccccc2)s1 (stereo not drawn)	-	-	-	-
CC(C(=O)N1CCc2ccccc21)N1CCN(S(=O)(=O)c2cccc(C(F)(F)F)c2)CC1 (stereo not drawn)	13.1µM	.	-	11.7µM
Cc1cccc2cc(CN(Cc3cccs3)C(=S)NCC3CCCO3)c(=O)[nH]c12 (stereo not drawn)	-	-	-	-
COc1ccc(C(=O)N2CCc3cc(OC)c(OC)cc3C2c2ccc(OC)c(OC)c2)cc1 (stereo not drawn)	?	-	-	?
COc1cc(CC(=O)OCC(=O)N2C(C)CCCC2C)cc(OC)c1OC (stereo not drawn)	-	-	-	-
COc1ccc(CNC(=O)CCNS(=O)(=O)c2ccc(NC(C)=O)cc2)cc1OC	-	.	-	-
O=C(O)c1ccc(Cc2ccccc2C(=O)O)cc1	.	-	.	.
COCC(C)n1c(C)cc(C(=O)COc2ccc(S(=O)(=O)N3CCOCC3)cc2Cl)c1C (stereo not drawn)	.	-	-	13.1µM
Cc1ccc(S(=O)(=O)N2CCC(N3CCN(C)CC3)CC2)cc1Cl	-	-	-	-
CCS(=O)(=O)N1CCC(C(=O)NCc2ccc(OC)cc2)CC1	5.86µM	.	-	-
CC(=O)c1ccc(NC(=S)NC(C)c2ccc(Cl)cc2Cl)cc1 (stereo not drawn)	?	.	-	2.3µM
COc1ccc(OC)c(C2=NOC(C(=O)NCc3cccs3)C2)c1 (stereo not drawn)	0.37µM	.	-	-
O=C(c1cccs1)N1CCN(S(=O)(=O)c2cccc(Cl)c2Cl)CC1	-	.	-	?
N=c1n(CCN2CCCCC2)c2ccccc2n1CC(=O)c1cccs1	10µM	-	-	12µM
Nc1nc(NCCCN2CCOCC2)nc(NCc2ccccc2)c1[N+](=O)[O-]	?	-	-	?
Cc1cccc(NC(=O)C(NS(=O)(=O)c2ccc3c(c2)CCC(=O)N3)c2ccccc2)n1 (stereo not drawn)	10.4µM	-	-	-
SMILES	Pf growth 96h	NS1 function inh	SARS PLpro yeast	Pf growth 48h
COc1cccc(C2C(C#N)=C(N)OC3=C2C(=O)CC(c2ccco2)C3)c1OCc1ccc(F)cc1 (stereo not drawn)	-	-	-	6.6µM
CC(=O)NS(=O)(=O)c1ccc(NC(=O)c2ccccn2)cc1	-	.	-	-
O=C(Nc1ccc2c(c1)CN(Cc1ccccc1O)CC2)C1CCCO1 (stereo not drawn)	3.3µM	-	-	?
CCc1cc(=O)oc2cc(OCC(=O)N(CC)CC)c(Cl)cc12	10.4µM	-	-	.
Nc1nonc1/C(=N/O)N1CCN(CCO)CC1	-	-	-	-
CC(C)CN(CC(C)C)S(=O)(=O)N1CCC(C(=O)NC2CCCCCCC2)CC1	11.7µM	-	-	?
Cc1sc2nc(CN3CCCCC3)nc(Nc3ccc4c(c3)OCCO4)c2c1C	?	-	-	9.28µM
CC1(c2cc(C(F)(F)F)n3nc(C(=O)O)cc3n2)CC1	-	-	-	-
COc1ccc(NC(=O)CC2C(=O)NCCN2C(=O)c2ccc(Cl)cc2)cc1 (stereo not drawn)	-	-	-	-
COc1ccc(-c2cc(C(=O)N3CCN(C(=O)c4ccccc4F)CC3)[nH]n2)cc1	?	-	.	?
C=Cn1c(P(=S)(N2CCOCC2)N2CCOCC2)cc2c1CCCC2	-	-	-	12µM
Cc1cc(N2CCN(c3ccccn3)CC2)n2cc(-c3ccccc3)nc2n1	6.6µM	-	-	13µM
